# Source: ChEMBL document CHEMBL3988442, “University of Dundee, Small-Polar-MMV Screening Library” (2021)
# For part of these data: Entries with a potency or affinity are not part of this list.
# Experiments:
# Parameters in all cases: scale not given: direction of the effect not stated beside the values
# [1] = target: Protein translocase subunit SecA (Escherichia coli (strain K12)) (UniProt P10408); experiment: Assay to Identify E. coli SecA ATPase Inhibitors; type: functional; conditions: 30 µM
# Protein translocase subunit SecA (Escherichia coli (strain K12)), sequence (P10408 whole entry): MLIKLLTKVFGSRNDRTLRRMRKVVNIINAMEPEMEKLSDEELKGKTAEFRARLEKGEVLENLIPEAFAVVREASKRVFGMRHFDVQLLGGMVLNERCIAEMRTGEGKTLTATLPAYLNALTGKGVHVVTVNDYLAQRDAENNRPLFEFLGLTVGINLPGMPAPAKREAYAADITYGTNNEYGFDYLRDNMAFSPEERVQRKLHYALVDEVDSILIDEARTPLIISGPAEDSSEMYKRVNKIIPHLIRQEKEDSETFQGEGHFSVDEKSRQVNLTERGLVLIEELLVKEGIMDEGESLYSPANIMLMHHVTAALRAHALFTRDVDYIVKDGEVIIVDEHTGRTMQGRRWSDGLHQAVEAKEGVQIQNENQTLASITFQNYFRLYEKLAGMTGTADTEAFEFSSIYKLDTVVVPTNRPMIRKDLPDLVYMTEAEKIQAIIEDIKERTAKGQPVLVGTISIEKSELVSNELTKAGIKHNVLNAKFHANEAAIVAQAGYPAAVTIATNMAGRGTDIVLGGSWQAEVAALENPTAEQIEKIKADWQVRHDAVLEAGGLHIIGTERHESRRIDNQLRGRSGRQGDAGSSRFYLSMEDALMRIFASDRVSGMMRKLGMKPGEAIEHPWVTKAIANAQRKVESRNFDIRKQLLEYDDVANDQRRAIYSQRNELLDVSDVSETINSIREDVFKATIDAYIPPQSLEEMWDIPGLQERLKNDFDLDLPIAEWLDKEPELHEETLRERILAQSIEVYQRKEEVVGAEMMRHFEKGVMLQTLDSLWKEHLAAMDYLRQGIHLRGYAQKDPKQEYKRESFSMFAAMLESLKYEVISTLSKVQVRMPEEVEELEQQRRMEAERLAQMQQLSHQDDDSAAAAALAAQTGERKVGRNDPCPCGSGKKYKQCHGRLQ
# [2] = target: T1, Ubiquitin-activating enzyme e1, putative (Leishmania donovani (strain BPK282A1)) (UniProt E9BSI1); experiment: Leishmania donovani Ubiquitin Activating Enzyme (LdE1); type: functional; conditions: 30 µM
# T1 sequence (whole entry): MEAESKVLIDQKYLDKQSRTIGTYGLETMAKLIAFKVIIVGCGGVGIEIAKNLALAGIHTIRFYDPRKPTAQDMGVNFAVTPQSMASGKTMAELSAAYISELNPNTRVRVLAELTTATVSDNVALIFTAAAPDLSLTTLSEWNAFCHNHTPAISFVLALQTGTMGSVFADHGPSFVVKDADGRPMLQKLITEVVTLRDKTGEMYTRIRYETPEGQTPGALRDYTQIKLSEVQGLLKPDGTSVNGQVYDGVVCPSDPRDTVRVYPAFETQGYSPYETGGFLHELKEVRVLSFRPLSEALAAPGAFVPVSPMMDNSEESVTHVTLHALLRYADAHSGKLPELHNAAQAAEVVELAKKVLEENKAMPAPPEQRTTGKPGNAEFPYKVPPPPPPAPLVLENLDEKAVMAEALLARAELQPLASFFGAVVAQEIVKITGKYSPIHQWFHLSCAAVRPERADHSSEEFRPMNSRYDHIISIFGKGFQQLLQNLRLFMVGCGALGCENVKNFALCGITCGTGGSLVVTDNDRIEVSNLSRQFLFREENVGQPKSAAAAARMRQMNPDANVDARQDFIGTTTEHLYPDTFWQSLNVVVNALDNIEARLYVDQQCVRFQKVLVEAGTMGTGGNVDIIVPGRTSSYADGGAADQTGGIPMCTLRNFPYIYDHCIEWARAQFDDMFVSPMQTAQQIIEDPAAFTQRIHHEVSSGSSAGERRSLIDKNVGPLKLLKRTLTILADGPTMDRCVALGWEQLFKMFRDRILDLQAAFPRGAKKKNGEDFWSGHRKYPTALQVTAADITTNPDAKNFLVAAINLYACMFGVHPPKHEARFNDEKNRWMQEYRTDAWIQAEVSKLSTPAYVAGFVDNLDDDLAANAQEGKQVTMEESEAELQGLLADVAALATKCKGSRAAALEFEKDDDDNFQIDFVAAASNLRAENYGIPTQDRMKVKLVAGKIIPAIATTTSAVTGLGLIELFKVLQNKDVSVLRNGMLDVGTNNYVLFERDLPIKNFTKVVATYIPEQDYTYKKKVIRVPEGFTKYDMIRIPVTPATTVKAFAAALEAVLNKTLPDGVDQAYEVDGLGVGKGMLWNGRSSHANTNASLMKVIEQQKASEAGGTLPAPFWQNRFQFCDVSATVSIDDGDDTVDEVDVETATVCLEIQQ
# [3] = target: AMP-activated protein kinase, AMPK (Homo sapiens) (UniProt P54646+O43741+P54619+Q9UGJ0+Q9Y478+Q13131+Q9UGI9); experiment: AMP-dependent Kinase enzyme assay. An in vitro enzyme assay that detects ADP turnover that is directly proportional to AMPK activity. This uses naive AMPK that is activated during the assay with MK-8722; type: functional; conditions: 30 µM
# [4] = target: Sialic acid-binding Ig-like lectin 9 (Homo sapiens) (UniProt Q9Y336); experiment: Hs-Siglec9 ALPHAscreen SOP 20170721; conditions: 10 µM
# Sialic acid-binding Ig-like lectin 9 (Homo sapiens), sequence (Q9Y336 whole entry): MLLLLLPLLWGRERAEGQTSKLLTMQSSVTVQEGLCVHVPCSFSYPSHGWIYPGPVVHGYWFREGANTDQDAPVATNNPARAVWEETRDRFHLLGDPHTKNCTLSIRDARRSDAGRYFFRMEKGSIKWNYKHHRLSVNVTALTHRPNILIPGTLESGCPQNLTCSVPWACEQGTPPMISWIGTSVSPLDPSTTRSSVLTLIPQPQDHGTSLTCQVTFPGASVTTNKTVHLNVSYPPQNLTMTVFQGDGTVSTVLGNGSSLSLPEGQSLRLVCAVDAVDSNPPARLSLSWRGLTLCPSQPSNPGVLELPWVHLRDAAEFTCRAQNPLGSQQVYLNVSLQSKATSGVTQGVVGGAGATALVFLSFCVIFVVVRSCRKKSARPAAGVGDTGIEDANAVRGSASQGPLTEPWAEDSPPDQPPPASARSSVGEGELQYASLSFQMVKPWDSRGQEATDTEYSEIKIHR
# [5] = test system: Trypanosoma cruzi; experiment: Trypanosoma cruzi phosphomannomutase and mannose-1-phosphate guanylyltransferase assay; type: functional; conditions: 10 µM
# [6] = target: T2, Arginase-2, mitochondrial (Homo sapiens) (UniProt P78540); experiment: in vitro enzyme assay to detect the production of urea directly proportional to the activity of Arginase II; type: functional; conditions: 33.3 µM; further: in the data most compounds retested in dose-response had high values
# T2 sequence (whole entry): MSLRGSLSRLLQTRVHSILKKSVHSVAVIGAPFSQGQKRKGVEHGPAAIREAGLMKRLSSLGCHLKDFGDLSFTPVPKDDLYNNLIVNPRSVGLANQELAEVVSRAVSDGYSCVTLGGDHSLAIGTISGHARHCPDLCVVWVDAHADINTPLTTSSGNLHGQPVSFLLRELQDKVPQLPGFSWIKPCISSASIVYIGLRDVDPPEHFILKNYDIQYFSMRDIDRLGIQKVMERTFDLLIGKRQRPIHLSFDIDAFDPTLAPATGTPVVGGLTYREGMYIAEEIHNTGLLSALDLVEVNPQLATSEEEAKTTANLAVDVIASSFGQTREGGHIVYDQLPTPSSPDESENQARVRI
# [7] = target: T3, Proteasome subunit beta (Trypanosoma cruzi) (UniProt O96673); experiment: Trypanosoma cruzi proteasome chymotrypsin-like activity (TcProtChymo) assay.; further: in the data most compounds retested in dose-response had high values; type: functional; conditions: 9.37 µM
# T3 sequence (whole entry): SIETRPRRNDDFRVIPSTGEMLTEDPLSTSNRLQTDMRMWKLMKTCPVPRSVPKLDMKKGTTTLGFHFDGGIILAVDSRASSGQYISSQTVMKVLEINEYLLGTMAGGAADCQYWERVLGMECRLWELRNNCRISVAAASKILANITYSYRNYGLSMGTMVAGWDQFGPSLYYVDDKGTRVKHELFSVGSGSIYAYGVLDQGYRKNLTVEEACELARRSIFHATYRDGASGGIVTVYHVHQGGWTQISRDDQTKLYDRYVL
# [8] = species: Homo sapiens; experiment: To identify inhibition of the IFN signalling (Jak-Stat) pathway via expression of an eGFP reporter gene under the control of an IFN-stimulated response element (ISRE) containing MxA promoter.; type: functional; conditions: 30 µM
# [9] = target: T4, Tyrosyl-tRNA synthetase, putative (Trypanosoma cruzi (strain CL Brener)) (UniProt Q4DSP6); experiment: Trypanosoma cruzi tyrosyl tRNA synthetase (TcYRS) _High Tyrosine SOP; type: functional; conditions: 30 µM; further: in the data most compounds retested in dose-response had high values
# T4 sequence (whole entry): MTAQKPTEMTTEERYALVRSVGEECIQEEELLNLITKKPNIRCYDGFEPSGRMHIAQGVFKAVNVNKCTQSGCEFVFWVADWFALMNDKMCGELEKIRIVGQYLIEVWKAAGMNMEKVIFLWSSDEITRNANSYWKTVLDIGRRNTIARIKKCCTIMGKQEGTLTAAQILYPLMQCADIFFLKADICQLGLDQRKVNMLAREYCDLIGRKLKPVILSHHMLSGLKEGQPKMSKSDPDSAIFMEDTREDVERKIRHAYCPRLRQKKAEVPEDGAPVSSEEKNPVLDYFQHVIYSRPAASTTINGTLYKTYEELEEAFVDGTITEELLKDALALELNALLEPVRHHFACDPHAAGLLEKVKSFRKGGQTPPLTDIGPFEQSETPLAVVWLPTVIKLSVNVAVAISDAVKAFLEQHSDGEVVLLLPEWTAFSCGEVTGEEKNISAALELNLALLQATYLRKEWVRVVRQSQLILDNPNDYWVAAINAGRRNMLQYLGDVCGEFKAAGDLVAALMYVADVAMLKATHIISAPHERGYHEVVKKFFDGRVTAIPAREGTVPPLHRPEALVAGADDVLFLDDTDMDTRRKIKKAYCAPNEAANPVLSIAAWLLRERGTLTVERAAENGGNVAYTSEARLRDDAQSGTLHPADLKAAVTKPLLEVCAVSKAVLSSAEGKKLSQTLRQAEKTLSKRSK
# [10] = target: T4, Tyrosyl-tRNA synthetase, putative (Trypanosoma cruzi (strain CL Brener)); experiment: Trypanosoma cruzi tyrosyl tRNA synthetase (TcYRS) SOP; type: functional; conditions: 30 µM
# [11] = target: Chromo domain-containing protein 1 (Saccharomyces cerevisiae (strain ATCC 204508 / S288c) (Baker's yeast)) (UniProt P32657); experiment: ScCHD-1 Enzyme Inhibition Assay; type: functional; conditions: 30 µM; further: in the data most compounds retested in dose-response had high values
# Chromo domain-containing protein 1 (Saccharomyces cerevisiae (strain ATCC 204508 / S288c) (Baker's yeast)), sequence (P32657 whole entry, the tested form may be a part): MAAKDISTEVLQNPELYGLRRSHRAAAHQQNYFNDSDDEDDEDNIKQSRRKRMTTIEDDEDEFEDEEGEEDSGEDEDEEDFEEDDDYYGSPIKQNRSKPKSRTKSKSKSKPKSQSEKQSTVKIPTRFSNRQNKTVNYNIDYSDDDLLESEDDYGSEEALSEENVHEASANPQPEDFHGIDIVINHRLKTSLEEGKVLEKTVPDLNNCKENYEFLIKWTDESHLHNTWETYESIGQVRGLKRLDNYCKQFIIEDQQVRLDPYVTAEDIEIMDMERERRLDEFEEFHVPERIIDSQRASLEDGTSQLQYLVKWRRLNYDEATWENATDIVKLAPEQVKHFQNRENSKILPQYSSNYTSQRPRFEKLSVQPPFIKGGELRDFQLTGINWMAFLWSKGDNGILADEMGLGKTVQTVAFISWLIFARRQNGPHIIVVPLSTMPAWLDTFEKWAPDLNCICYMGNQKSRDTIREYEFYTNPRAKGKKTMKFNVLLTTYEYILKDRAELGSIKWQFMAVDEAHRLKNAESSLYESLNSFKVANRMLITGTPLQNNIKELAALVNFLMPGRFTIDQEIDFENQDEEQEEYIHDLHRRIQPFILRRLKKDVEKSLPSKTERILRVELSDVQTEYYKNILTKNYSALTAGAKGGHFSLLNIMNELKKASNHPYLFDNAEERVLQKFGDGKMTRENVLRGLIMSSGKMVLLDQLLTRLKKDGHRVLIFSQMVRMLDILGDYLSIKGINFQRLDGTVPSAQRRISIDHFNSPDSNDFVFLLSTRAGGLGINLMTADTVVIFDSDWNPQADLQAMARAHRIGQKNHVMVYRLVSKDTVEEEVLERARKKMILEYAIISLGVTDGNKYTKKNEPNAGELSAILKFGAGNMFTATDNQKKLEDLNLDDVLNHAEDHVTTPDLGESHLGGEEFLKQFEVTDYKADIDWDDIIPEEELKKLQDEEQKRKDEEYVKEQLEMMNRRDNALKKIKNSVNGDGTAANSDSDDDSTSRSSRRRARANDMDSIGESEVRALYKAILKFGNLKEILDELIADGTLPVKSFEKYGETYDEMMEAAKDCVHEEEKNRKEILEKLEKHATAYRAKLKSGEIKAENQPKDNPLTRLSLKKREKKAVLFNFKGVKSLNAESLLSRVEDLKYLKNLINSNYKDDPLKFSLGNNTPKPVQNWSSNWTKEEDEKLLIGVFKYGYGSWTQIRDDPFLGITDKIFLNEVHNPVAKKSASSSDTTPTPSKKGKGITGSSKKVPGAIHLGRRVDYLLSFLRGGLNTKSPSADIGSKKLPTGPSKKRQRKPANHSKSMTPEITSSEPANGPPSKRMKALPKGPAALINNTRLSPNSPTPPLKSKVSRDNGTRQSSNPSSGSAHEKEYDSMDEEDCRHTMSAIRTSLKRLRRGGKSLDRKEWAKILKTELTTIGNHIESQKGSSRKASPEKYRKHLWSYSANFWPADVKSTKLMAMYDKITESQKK
Structure (SMILES),Percent Effect [1] [%],Percent Effect [2] [%],Percent Effect [3] [%],Percent Effect [4] [%],Percent Effect [5] [%],Percent Effect [6] [%],Percent Effect [7] [%],Percent Effect [8] [%],Percent Effect [9] [%],Percent Effect [10] [%],Percent Effect [11] [%]
Cc1csc(CNC(=O)Nc2cc(C(F)(F)F)c[nH]c2=O)n1,-1.61,6.94,2.39,2.89,6.71,1.77,13.3,8.26,7.37,10.3,-3.2
Cc1cc(C)nc(N2Cc3cnn(Cc4ccc(F)cc4)c3C2)n1,-6.24,-2.67,1.55,-0.223,-7.5,-2.6,10.6,33.6,-6.01,-6.17,-5.39
CCOc1ccccc1CSc1nnc(CC2CCS(=O)(=O)C2)n1C (stereo unspecified),-2.9,2.7,-1.67,1.02,-3.42,1.74,9.19,5.04,3.23,11.1,-8.57
COc1ccc(C(C)N2CCN(Cc3nccn3C)CC2)cc1Cl (stereo unspecified),-3.06,2.6,-0.681,9.44,-1.87,0.712,11.3,9.04,2.91,0,-0.322
CN(C)C(=O)[C@@H]1C[C@@H]2CCN(Cc3nccs3)C[C@@H]2O1,-4.02,2.7,4.31,-1.06,-3.62,-3.5,21.8,-10.8,4.32,7.69,3.4
Cc1cc(N2CCC(c3nnc(CN(C)C)n3C3CC3)CC2)ccn1,-5.32,-1.39,34.9,-1.61,-4.37,-0.883,16.1,-6.01,1.05,-5.13,-4.13
Cc1nc(CN(C)C(=O)Nc2cnn(CC3CCCO3)c2)cs1 (stereo unspecified),-3.47,-5.41,-27.6,1.65,-0.965,0.952,5.86,15,-6.88,-9.76,0.495
Cn1cccc1C(=O)NCc1cnc2n1CCN(C(=O)N1CCCC1)C2,-5.97,16,-1.93,4.39,6.18,-45,7.86,3.79,2.08,12.5,-6.82
Cc1noc(NC(=O)c2ccc(Br)s2)n1,1.05,-5.26,14.6,-3.75,-5.13,3.96,9.39,40.2,-3.45,1.24,15.6
Cc1cc(=O)n(CC(=O)NCC2CCCO2)c(-c2ccc(F)cc2)n1 (stereo unspecified),-8.1,0,1.45,-2.38,-3.83,2.76,7.49,22.5,-1.07,-3.7,3.12
Cn1cc(CN2CC[C@H]3OCC[C@@H](C(=O)N4CCCCO4)[C@@H]3C2)cn1,-3.19,9.33,-0.147,1.18,-0.982,-6.51,11.3,6.18,2.12,7.69,-4.05
COc1ccc(CN2CCn3cc(Cn4cccn4)nc3C2)cc1,-0.217,5.2,5.77,-3.88,-5.03,-3.23,9.4,-15,5.29,-8.97,-4.7
CCCNCc1cn(C)nc1-c1cccnc1,-2.45,-2.7,1.1,-2.38,-6.55,1.74,11.8,-8,0,1.24,1.57
COc1cccc2c1ccn2CCNC(=O)C(C)C,-1.68,20,0.539,3.44,0.393,-1.94,18.5,26.9,7.41,12.8,-3.78
COCCOc1ncccc1CNCc1c(C)nn(C)c1N(C)C,-1.27,-5.41,-15.1,-0.788,1.98,3.61,0.721,-9.31,2.46,6.17,-18.1
COc1cc2cc(C(=O)N[C@@H](C)C(=O)O)n(C)c2c(OC)c1OC,0.309,4,0.773,3.31,-5.89,-12.8,13.1,0.994,8.47,7.69,-9.47
CC(CCc1ccccc1)NC(=O)Nc1cnn(CC(N)=O)c1 (stereo unspecified),-2.21,16.5,-2.88,2.1,-1.74,-4.52,17.8,8.25,3.12,20.2,-26.2
Cc1cc(C)c2nc(CN3CCCC(c4cc[nH]n4)C3)cc(O)c2c1 (stereo unspecified),-1.83,0,3.31,-3.01,-3.28,0,8.62,23.3,3.7,14.6,-5.03
CS(=O)(=O)NCc1cnc2n1CCN(Cc1ccsc1)CC2,1.5,21.9,-6.69,5.11,-5.16,-18,14.6,18.3,8.33,3.7,0.00549
CN1CCN(C(=O)c2nc3c(o2)CN(C(=O)c2cccnc2)C3)CC1,-2.08,0,-4.16,2.81,-1.28,-5.52,14,2.22,1.07,8.64,1.76
CC(C)C(=O)N1CCN(Cc2csc(-c3ncccn3)n2)CC1,-3.04,0,9.34,3.09,1.27,0,11.4,2.18,4.25,10.4,-1.19
